# Screening data: PubChem, National Center for Advancing Translational Sciences (NCATS)
# This is one part of a sample in which hits are shown more often than they occur.
# AMA1 RON2 block = inhibitors of Plasmodium falciparum AMA1-RON2 interaction; AlphaScreen AMA1-biotinylated RON2 peptide binding; Potency, µM (highest dose often 58.2 µM), most hits filed as inhibitors; 360,000 compounds, 0.2% hits; note: nearly all actives have a fitted effect of over 45% in size
#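 AMA1 (3D7) with his tag at 25 nM final met compounds first, then biotinylated RON2 peptide at 25 nM; detection used donor plus acceptor beads, 10 µg/mL apiece, read by AlphaScreen after 30 min at room temperature.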
# Cycloheximide cs = counter-screen hit for Shiga toxin inhibitors, cycloheximide. cell reporter, cycloheximide protein synthesis inhibition counterscreen. max response, %. 300,000 compounds, 12% hits. AID 2314; in the data active = max response mostly above about 13%, no sharp cut-off; inactive = mostly below about 14%; note: read at 38.3 µM for the half of the compounds with a filed dose
# AmpC inh detg = blocks E. coli AmpC beta-lactamase in detergent assay. P00811. AmpC hydrolysis of nitrocefin, absorbance 480 nm, 0.01% Triton. Potency, µM (titrated, usually from 114 µM), most hits filed as inhibitors. 370,000 compounds, 0.041% hits. AID 485294; note: nearly all actives have a fitted effect of over 25% in size
# Target sequence (P00811 whole entry, looked up): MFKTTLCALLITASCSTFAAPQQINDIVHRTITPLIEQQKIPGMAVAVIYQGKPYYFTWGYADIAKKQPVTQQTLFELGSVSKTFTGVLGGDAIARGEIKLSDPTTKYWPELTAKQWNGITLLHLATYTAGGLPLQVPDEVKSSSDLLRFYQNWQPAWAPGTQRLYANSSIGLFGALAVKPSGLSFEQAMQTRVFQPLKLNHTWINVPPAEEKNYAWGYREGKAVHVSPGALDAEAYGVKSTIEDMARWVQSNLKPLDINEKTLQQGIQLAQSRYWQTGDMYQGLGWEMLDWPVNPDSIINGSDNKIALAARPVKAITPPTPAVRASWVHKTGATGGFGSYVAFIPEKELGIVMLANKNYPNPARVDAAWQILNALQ
#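 AmpC (5.3 nM in the dispensed reagent) in 20 mM phosphate pH 7.0 with 0.01% (detergent screen) or 0.0001% Triton X-100 was preincubated with compounds for 15 min at room temperature. Nitrocefin was then added from an 800 uM solution, and hydrolysis was followed at 480 nm.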
# Shiga toxin inh = inhibitors of Shiga toxin in Vero cells; Vero cells, Shiga toxin protein synthesis inhibition reporter; inhibition, % at 38.7 µM; 290,000 compounds, 9.2% hits; in the data active = inhibition mostly above about 28%, no sharp cut-off; inactive = mostly below about 43%
# SARS PLP yeast = inhibitors of SARS-CoV papain-like protease in yeast | S. cerevisiae expressing SARS-CoV PLpro, growth rescue | Potency, µM (highest dose often 32.9 µM), most hits filed as activators | 330,000 compounds, 0.19% hits; calls by dose curve; note: nearly all actives have a fitted effect of over 55% in size
# AmpC inh no detg = AmpC beta-lactamase inhibition without detergent; AmpC nitrocefin hydrolysis, absorbance 480 nm, 0.0001% Triton; Potency, µM (series often up to 57.1 µM), usual class: inhibitors; 330,000 compounds, 0.52% hits; AID 485341; note: nearly all actives have a fitted effect of over 20% in size
#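 20 mM phosphate pH 7.0 + 0.01% (detergent screen) or 0.0001% Triton X-100; 5.3 nM AmpC reagent; cpd preinc 15 min RT; nitrocefin (800 uM stock) to start; A480 q20 s × 4 min; Activity was normalised to no-enzyme and no-compound control wells.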
# A number is an active result; – = inactive; ? = inconclusive; · = not tested or not shown; + = active, no number; [ ] = another dose, or the depositor's remark. Unless noted, calls come from the whole dose curve; as a rule, active = well fitted curve in the direction sought with a large enough effect; inconclusive = small, poorly fitted or top-dose-only effect, or another doubt; inactive = no such curve, though single readings can be large; an effect the other way counts as inactive or inconclusive.
SMILES,AMA1 RON2 block,Cycloheximide cs,AmpC inh detg,Shiga toxin inh,SARS PLP yeast,AmpC inh no detg
O=C(N/N=C\c1ccc(OC(=O)c2cccs2)cc1)c1ccc(Cl)cc1,–,–,–,–,–,–
COc1cc(/C=N/NC(=O)CCC(=O)Nc2ccc(F)cc2)ccc1O,–,–,–,–,–,–
CCOC(=O)CN1N=C(/C=C/c2ccc(OCC)cc2)CCC1=O,–,30,?,–,–,–
COc1cccc(/C=C/C(=O)Nc2cc(S(=O)(=O)N3CCOCC3)ccc2OC)c1,–,·,?,·,–,–
COc1ccccc1C(=O)N/N=C(\C)CC(=O)Nc1ccccn1,–,26,–,68,–,–
Nc1cc(C(=O)OCC(=O)NC(c2ccccc2)c2ccccc2)ccc1Cl,–,–,–,–,–,–
COc1cc(/C=N/NC(=O)c2cccs2)ccc1OCc1ccccc1,–,28,–,53,–,–
O=C(O)CNCC1COc2ccccc2O1 (configuration not stated),–,–,–,–,–,–
C=CCC1(CC=C)CCCN1C(=O)CC1C(=O)NCCN1Cc1cc(OC)cc(OC)c1 (configuration not stated),–,–,–,–,–,–
O=c1cc(CSc2nnc(-c3ccccc3)o2)c2ccccc2[nH]1,–,10,–,–,–,–
O=C(Nc1ncccc1Cl)c1cccc(F)c1,–,–,?,–,–,–
COc1ccc(/C(O)=C2\C(=O)C(=O)N(Cc3ccco3)C2c2cc(OC)ccc2OC)cc1 (configuration not stated),–,–,–,–,–,–
CCNc1nc(C)nc2c1cnn2C,–,·,·,·,·,·
COc1ccc(/C(C)=N/Nc2ccccc2Cl)c(O)c1,–,37,–,48,–,–
O=C(Nc1ccccc1C(=O)N/N=C/c1ccco1)c1ccc(Cl)cc1,–,19,–,76,–,–
COc1ccc(C(=O)NC2CCCCC2)cc1S(=O)(=O)N1CCOCC1,–,–,–,–,–,–
CCCN1C(=O)/C(=C/c2ccc(OCc3ccc(C(=O)O)cc3)c(OC)c2)NC1=S,–,·,·,·,·,·
COc1ccccc1OCC(=O)OC/C(O)=C(\C#N)c1nc2ccccc2[nH]1,–,16,–,–,–,–
O=C(Nc1cccnc1)Nc1ccc2c(c1)OCO2,–,43,–,88,–,–
COCCNC(=O)c1cc(-c2cccc(OC)c2)on1,–,42.5,–,74.3,–,–
COc1cccc(-c2cc(C(=O)NC3CCCC3)no2)c1,–,46.5,–,145.1,–,–
Cc1nc(C)c(-c2csc(Nc3ccc(C(=O)O)c(O)c3)n2)s1,–,–,–,–,–,–
O=C(N/N=C/c1ccc(OC(=O)c2ccc3c(c2)OCO3)cc1)c1cncc(Br)c1,–,–,–,–,–,–
Cc1ccc(CCNC(=O)C2CCCN(S(=O)(=O)c3ccc4c(c3)oc(=O)n4C)C2)cc1 (configuration not stated),·,·,–,·,·,·
CCC(C)NC(=O)c1cnn(-c2cccc(F)c2)c1-n1cccc1 (configuration not stated),·,·,–,·,·,·
SMILES,AMA1 RON2 block,Cycloheximide cs,AmpC inh detg,Shiga toxin inh,SARS PLP yeast,AmpC inh no detg
COc1ccc(OCC(=O)c2c[nH]c3ccccc23)cc1,–,45,–,54,–,–
CC(=O)Nc1ccc2nc(NC(=O)CS(=O)(=O)c3ccc(C)cc3)sc2c1,·,·,–,·,·,·
O=C(NNc1nc2ccccc2s1)c1ccc(F)cc1,–,43.6,–,88.9,–,–
Cn1/c(=N/NC(=O)c2ccccc2F)sc2ccccc21,–,35,–,79,–,–[11.4 µM]
Cc1ccc(C(=O)N/N=C\c2ccc(OC(=O)c3cccc(F)c3)cc2)cn1,–,–,–,–,–,–
O=S(=O)(c1cc(Cl)sc1Cl)N1CCCC1,–,–,–,–,–,–
Cc1ccc(-n2c(=O)c3sccc3n(CC(=O)NC3CCCCC3)c2=O)cc1,–,–,?,112,–,–
CCOC(=O)Cc1csc(N)n1,–,–,–,–,–,–
c1ccc(-c2csc(N3CCCCCC3)n2)cc1,–,33,–,+,–,–
CCCOc1ccc(N2C(=O)CC(N(CCOC34CC5CC(CC(C5)C3)C4)C(C)=O)C2=O)cc1 (configuration not stated),–,–,–,–,–,–
O=C(Nc1ccc(CN2CCOCC2)cc1)c1ccco1,–,28,–,51,–,–
Nc1ccc2nc(SCC(=O)c3ccccc3)sc2c1,–,45.0,–,68.1,–,–
O=C(/C=C1\SC(=O)NC1=O)Nc1ccc(F)cc1,–,–,–,–,–,–
Cc1ccc(C(=O)Nc2ccc3c(c2)nc2n3CCSC2)cc1,–,30.7,?,–,–,–
CNS(=O)(=O)c1cccc(C(=O)OCC(=O)Nc2ccc(-c3nc4ccc(C)cc4s3)cc2)c1,–,45,–,94,–,–
COc1ccc(-c2cccc(C(=O)Nc3cccc(C(=O)O)c3)c2)cc1,–[2.32 µM],103,?,106,–,–
CCOC(=O)c1nn(-c2ccccc2)cc1O,–,23,–,55,–,–
O=C(NNC(=S)Nc1ccccc1)c1cccnc1,–,20,–,28,–,–
Cc1ccc(-n2nc(C)c3c2OC(N)=C(C#N)C3c2cccs2)cc1 (configuration not stated),–,16.8,–,–,–,–
COc1ccc2[nH]c(-c3ccccc3)cc2c1,–,74,–,88,–,–
c1ccc2c(c1)CN1C(=N2)COc2ccccc2C1c1nc2ccccc2[nH]1 (configuration not stated),–,·,·,·,·,·
CN(C)S(=O)(=O)c1cccc(NC(=S)N/N=C/c2ccc(O)c(O)c2O)c1,–,–,–,–,–,?
O=C(/C=C/c1ccc(Cl)c([N+](=O)[O-])c1)Nc1cccnc1,–,–,–,–,–,–
COc1ccc(-c2nc3c(c(=O)[nH]c(=O)n3Cc3ccccc3)n2Cc2ccccc2)cc1,?,–,–,–,–,–
O=C(Nc1cccc(S(=O)(=O)NCc2ccco2)c1)c1cc(-c2ccccc2)nc2ccccc12,–,36,–,–,–,–
SMILES,AMA1 RON2 block,Cycloheximide cs,AmpC inh detg,Shiga toxin inh,SARS PLP yeast,AmpC inh no detg
CCOC(=O)N1CCN(C(=O)COC(=O)c2ccc(N(C)C)cc2)CC1,–[11.6 µM],·,·,·,–,–
Clc1ccc(NCn2cncn2)nc1,–,–,?,–,–,–
COc1ccccc1CNC(=O)c1ccc(CSc2nc3ccncc3n2Cc2ccccc2C)cc1,·,·,–,·,·,·
O=C(c1cc2ccccc2cc1O)N1CCN(c2cccc(Cl)c2)CC1,–,·,–,·,–,–
C/C=C/C=C/C(=O)Nc1nccs1,–,17,–,–,–,–
COCCCN1C(=O)C(O)=C(C(C)=O)C1c1cccc(F)c1 (configuration not stated),–,–,?,–,–,–
COc1nc(C)ccc1-c1noc(-c2ccco2)n1,–,39.4,–,81.2,–,–
COC(=O)c1ccc(N2CCCCC2)c(N)c1,–,57.4,–,99.9,–,–
c1ccc(-c2nc(-c3cccnc3)cs2)cc1,–,46.1,–,51.6,–,–
